Results filed as inconclusive are left out. Activity calls are given as the source filed them. Unless noted, the call rests on the fitted dose curve; in most records, active means well fitted curve in the direction sought with a large enough effect in the repeat runs; inconclusive means weak or mixed curves; inactive means no such curve, though single readings can be large; an effect the other way counts as inactive or inconclusive.
Tests used:
[1] = qHTS assay to identify small molecule agonists of the estrogen receptor alpha (ER-alpha) signaling pathway in the presence of an antagonist - cell viability counter screen (AID 1259386); details: VM7Luc4E2 viability, CellTiter-Fluor fluorescence, 22 h; series mostly up to 92.4 µM;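 further: cells exposed to compounds for 22 h at 37 °C before the viability read; nearly all actives have a fitted effect of over 30% in size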
In short: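 VM7Luc4E2 cells (endogenous full-length ER-alpha, 4×ERE-luciferase) were held 5 days in phenol red-free medium with 10% charcoal-stripped FBS, plated, then given 10.0nM ICI-182,780 and compounds at 15 concentrations for 22hr at 37C; viability read by CellTiter-Fluor fluorescence.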

[2] = target: Progesterone receptor (Homo sapiens) (UniProt P06401); experiment: qHTS assay to identify small molecule agonists of the progesterone receptor (PR) signaling pathway (AID 1346784; calls by dose curve; further: nearly all actives have a fitted effect of over 30% in size); details: PR-UAS-bla HEK293T, beta-lactamase FRET ratio, 16 h; series mostly up to 92.4 µM
In short: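 Beta-lactamase reporter read-out: after 16 hr compound treatment at 37C and a further 2 hr at room temperature with LiveBLAzer B/G FRET substrate, fluorescence was measured in PR-UAS-bla HEK 293T cells grown in 2% charcoal-stripped serum.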

[3] = target: Progesterone receptor (Homo sapiens) (UniProt P06401); experiment: qHTS assay to identify small molecule antagonists of the progesterone receptor (PR) signaling pathway (AID 1346795; active means well fitted inhibition curve with a large enough effect in the signal ratio in the repeat runs, not every such curve was filed as active; the % refers to the signal ratio); details: PR-UAS-bla HEK293T, beta-lactamase FRET ratio, 16 h; series mostly up to 92.4 µM
In short: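 Read-out is fluorescence from the LiveBLAzer B/G FRET substrate, cleaved by a UAS-controlled beta-lactamase in PR-UAS-bla HEK293T cells after 16 hr exposure to compound plus 1 nM promegestone (final), followed by 2 hr at room temperature.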

[4] = qHTS assay to identify small molecule antagonists of the progesterone receptor (PR) signaling pathway - cell viability counter screen (AID 1346798); details: PR-UAS-bla HEK293T viability, CellTiter-Glo luminescence, 16 h; series mostly up to 42.5 µM;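 further: HEK293T PR-UAS-bla cells stimulated with the agonist R5020; nearly all actives have a fitted effect of over 50% in size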
In short: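 HEK293T PR-UAS-bla, 2% charcoal-stripped FBS; 4 hr pre-plate; cpd + R5020, 16 h 37C; LiveBLAzer read first; then CellTiter-Glo 30 min RT, luminescence.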

[5] = qHTS assay to identify small molecule agonists of the progesterone receptor (PR) signaling pathway - cell viability counter screen (AID 1346799; calls by dose curve; further: nearly all actives have a fitted effect of over 45% in size); details: PR-UAS-bla HEK293T viability, CellTiter-Glo luminescence, 16 h; series mostly up to 92.4 µM
In short: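 Luminescence from CellTiter-Glo, added after the beta-lactamase FRET read in the same wells, gave cytotoxicity in PR-UAS-bla HEK293T cells treated with compounds for 16 hr at 37C.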

[6] = qHTS assay to identify small molecule agonists of the TGF-beta/Smad signaling pathway - cell viability counter screen (AID 1346829); details: SBE-bla HEK293T viability, CellTiter-Glo luminescence, 5 h; series mostly up to 76.8 µM; further: top concentration of the series differs between compounds; nearly all actives have a fitted effect of over 45% in size
In short: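 Luminescence from CellTiter-Glo, read after a 30 min room-temperature incubation, gives cell viability of SBE-bla HEK 293T cells treated 5 hr with compounds at 37 C.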

[7] = qHTS assay to identify small molecule agonists of the TGF-beta/Smad signaling pathway (AID 1346859; active means well fitted activation curve with a large enough effect in the signal ratio in the repeat runs, not every such curve was filed as active; the % refers to the signal ratio); details: SBE-bla HEK293T, TGF-beta/Smad beta-lactamase reporter, 5 h; series mostly up to 76.8 µM
In short: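 SBE-bla HEK 293T, 4,000 cells/well, plated o/n; cpd in DMSO, 5 hr, 37 C/5% CO2; B/G FRET substrate 2 hr RT; ex 405, em 460/530 nm.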

[8] = target: Thyrotropin-releasing hormone receptor (Homo sapiens) (UniProt P34981); experiment: qHTS assay to identify small molecule antagonists of the thyrotropin-releasing hormone receptor (TRHR) signaling pathway (AID 1346877; active means well fitted inhibition curve with a large enough effect in the repeat runs, not every such curve was filed as active); details: TRHR-HEK293, TRH-induced calcium fluorescence, antagonist mode; series mostly up to 51.3 µM
In short: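 TRHR-expressing HEK293 cells were seeded, cultured 18 h at 37 °C, then loaded with calcium dye for 2 h. Compounds were pre-incubated 5 min at room temperature before 1 nM TRH (final) was added, and kinetic fluorescence was recorded for 3 min.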

[9] = qHTS assay to identify small molecule antagonists of the TGF-beta/Smad signaling pathway - cell viability counter screen (AID 1346824); details: SBE-bla HEK293T viability, CellTiter-Glo luminescence; series mostly up to 76.8 µM; further: nearly all actives have a fitted effect of over 50% in size
In short: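 SBE-bla HEK 293T cells, incubated overnight, then compound plus 0.25 ng/mL TGF-beta1 (stock added) for 5 hr at 37 C. Viability was read in the same wells by CellTiter-Glo luminescence after 30 min at room temperature.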
On the % scale 0 is the no-effect control and ±100 the full control effect.

Sequence of Thyrotropin-releasing hormone receptor (Homo sapiens) (P34981 whole entry, looked up): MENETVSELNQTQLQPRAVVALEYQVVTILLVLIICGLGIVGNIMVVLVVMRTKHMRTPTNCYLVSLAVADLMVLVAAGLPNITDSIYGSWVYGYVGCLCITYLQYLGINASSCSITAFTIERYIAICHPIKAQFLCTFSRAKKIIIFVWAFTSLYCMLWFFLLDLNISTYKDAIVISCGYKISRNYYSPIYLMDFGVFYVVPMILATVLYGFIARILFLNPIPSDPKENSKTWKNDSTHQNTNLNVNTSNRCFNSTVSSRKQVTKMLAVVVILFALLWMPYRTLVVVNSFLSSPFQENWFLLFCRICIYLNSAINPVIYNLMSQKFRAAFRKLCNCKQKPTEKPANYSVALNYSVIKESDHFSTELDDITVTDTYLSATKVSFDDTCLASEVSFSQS
Sequence of Progesterone receptor (Homo sapiens) (P06401 whole entry, looked up): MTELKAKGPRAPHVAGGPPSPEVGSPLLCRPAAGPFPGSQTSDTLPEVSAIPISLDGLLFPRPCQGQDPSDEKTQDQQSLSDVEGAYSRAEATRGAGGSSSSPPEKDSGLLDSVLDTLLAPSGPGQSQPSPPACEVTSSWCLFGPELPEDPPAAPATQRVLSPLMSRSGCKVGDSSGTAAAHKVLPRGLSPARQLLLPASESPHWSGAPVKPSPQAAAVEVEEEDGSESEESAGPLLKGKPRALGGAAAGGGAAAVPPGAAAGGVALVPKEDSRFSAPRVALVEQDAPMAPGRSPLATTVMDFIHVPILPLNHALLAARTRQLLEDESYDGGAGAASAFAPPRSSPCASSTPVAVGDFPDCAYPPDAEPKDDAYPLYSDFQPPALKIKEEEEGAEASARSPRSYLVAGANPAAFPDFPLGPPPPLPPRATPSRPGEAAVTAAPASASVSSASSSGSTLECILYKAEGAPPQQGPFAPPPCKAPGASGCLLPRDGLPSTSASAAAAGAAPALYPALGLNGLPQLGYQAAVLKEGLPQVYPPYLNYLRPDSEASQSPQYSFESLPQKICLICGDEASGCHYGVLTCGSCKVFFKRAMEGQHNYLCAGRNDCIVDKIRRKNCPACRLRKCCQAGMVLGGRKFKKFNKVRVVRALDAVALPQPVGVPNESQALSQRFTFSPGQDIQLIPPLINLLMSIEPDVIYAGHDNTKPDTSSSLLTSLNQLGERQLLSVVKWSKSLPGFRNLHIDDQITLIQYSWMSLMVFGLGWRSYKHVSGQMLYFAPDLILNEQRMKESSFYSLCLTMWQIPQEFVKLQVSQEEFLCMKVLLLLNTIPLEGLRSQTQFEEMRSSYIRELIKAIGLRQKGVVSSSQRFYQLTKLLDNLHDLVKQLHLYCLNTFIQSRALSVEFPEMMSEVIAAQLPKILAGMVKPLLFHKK

CC(C)(C)C1CCCCC1=O (centres undefined)
inactive: Potency [1] | Potency [2] | Potency [3] | Potency [4] | Potency [5] | outcome [6] | outcome [7] | outcome [8]

CCc1cc(Cl)c(OC)c(C(=O)NC[C@@H]2CCCN2CC)c1O
inactive: Potency [1] | Potency [2] | Potency [3] | Potency [4] | outcome [9] | outcome [6]

O=C(O)CN(CCN(CC(=O)O)CC(=O)O)CCN(CC(=O)O)CC(=O)O
inactive: activity change, negative = cytotoxicity [1] -0.23% [at 19 µM] | activation [2] 9.07% [at 19 µM] | activity change, negative = inhibition [3] -12.7% [at 18.9 µM] | activity change, negative = cytotoxicity [5] -4.49% [at 19 µM] | viability change, negative = cytotoxic [9] 3.31% [at 15.8 µM] | activity change, negative = cytotoxicity [6] 9.66% [at 15.8 µM] | activity, negative = inhibition [8] 0.832% [at 10.5 µM]

Cc1cc2c(s1)Nc1ccccc1N=C2N1CCN(C)CC1
inactive: Potency [3] | Potency [4] | Potency [5] | outcome [9] | outcome [6] | outcome [7] | outcome [8]

CCCCC(CC)COC(=O)COc1cc(Cl)c(Cl)cc1Cl (centres undefined)
inactive: Potency [1] | Potency [2] | Potency [3] | Potency [4] | Potency [5] | outcome [9] | outcome [6] | outcome [8]

CC1(C)C(=O)N(Cl)C(=O)N1Br
inactive: Potency [1] | Potency [3] | Potency [4] | Potency [5] | outcome [6] | outcome [7] | outcome [8]

CC(=O)N[C@@H](CC(C)C)C(=O)O
inactive: Potency [1] | Potency [2] | Potency [3] | Potency [4] | Potency [5] | outcome [6] | outcome [7] | outcome [8]

CCC(=O)c1ccc2c(c1)N(CCCN(C)C)c1ccccc1S2
inactive: Potency [1] | Potency [2] | Potency [4] | Potency [5] | outcome [9] | outcome [6] | outcome [7] | outcome [8]
